Here are results for 13 molecules from PubChem BioAssay (Tox21).

Results filed as inconclusive are left out. Entries that show only a call come without a potency. Calls of active or inactive are those of the source. The call rests on the fitted dose curve; in most records, active means well fitted activation curve with a large enough effect in the repeat runs; inconclusive means weak or mixed curves, or effect the other way; inactive means no such curve, though single readings can be large or run the other way.

This experiment is described as follows: qHTS assay to identify small molecule agonists of the retinoic acid receptor (RAR) signaling pathway (AID 1159553). Conditions: C3RL4 RARE luciferase reporter, agonist, 6 h; activation: at 73.3 µM (top of the series) unless noted. In short, it runs like this:
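Activation of retinol signaling was monitored via a RARE luciferase reporter in C3RL4 cells. After 6 hr compound treatment at 37 C, detection reagent was added for 30 min at room temperature before luminescence reading.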
(Quantitative high-throughput screening tests each substance at several concentrations.)
`COc1ccc(O)c(C(C)(C)C)c1`: the Potency entry is “inactive”.
As to `O=C1CCCO1`, the Potency entry is “inactive”.
As for `CS(=O)(=O)NC(=O)c1cc(Oc2ccc(C(F)(F)F)cc2Cl)ccc1[N+](=O)[O-]`, the Potency entry is “inactive”.
As for `C[C@]12CC[C@H]3[C@@H](CCC4=CC(=O)CC[C@@H]43)[C@@H]1CC[C@@H]2O`, the Potency result was “inactive”.
`ClCC(Cl)CCl`: the Potency result is “inactive”.
In the case of `COP(=S)(OC)Oc1ccc(S(=O)(=O)N(C)C)cc1`, the Potency result is “inactive”.
The same measure for `CC(C)(C#N)N=NC(C)(C)C#N`: “inactive”; for `O=[N+]([O-])/N=C1\NCCN1Cc1ccc(Cl)nc1`: “inactive”.
As to `CC(O)CN(CC(C)O)CC(C)O` (stereo not drawn), the Potency result is “inactive”.
The same measure for `CC(C)(c1ccc(OCC2CO2)cc1)c1ccc(OCC2CO2)cc1` (stereo not drawn): “inactive”; for `CCCCOC(=O)COC(=O)c1ccccc1C(=O)OCCCC`: “inactive”.
Consider `CC1(C)C(C(=O)OC(C#N)c2cccc(Oc3ccccc3)c2)C1(C)C` (stereo not drawn), for which the Potency entry was “inactive”.
In the case of `COc1ccc(C=O)cc1OC`, the Potency entry is “inactive”.
